Data published in the supplement of paper PMC10849652.
The full data set covers some 8,800 targets. This sample favours those with a hit. About 0.5% of all pairs of compound and target were hits.

Experiments:
Assay in all cases: log2 fold change, soluble protein after heating vs DMSO (PISA); higher = thermal stabilisation; K562 lysate, 10 uM; active = over 0.2 and 3.5 SD of the protein, either way, in both replicates (recomputed)
[1] = compound: CS(=O)(=O)CCNCc1ccc(-c2ccc3ncnc(Nc4ccc(OCc5cccc(F)c5)c(Cl)c4)c3c2)o1 [lapatinib]
How it was run: (§1)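 To prepare the extract, K562 pellets were dounce-homogenised in PBS pH 7.4 with 1 mM MgCl2, giving crude material at 1 mg/mL protein. This was treated with 10 μM compound for 30 min, then heated in aliquots for 3 min over 48°C-58°C before pooling and addition of NP-40 to 0.5% at 4°C. Centrifugation at 21,000xg for 90 min left soluble protein in the supernatant, which TMTpro 16plex LC-MS/MS quantified with equalised channel sums. Results are log-two fold changes in thermal stability compared with solvent controls, from duplicates.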

[2] = compound: CS(=O)(=O)N1CCN(Cc2cc3nc(-c4cccc5[nH]ncc45)nc(N4CCOCC4)c3s2)CC1 [pictilisib]
How it was run: as §1

[3] = compound: C[C@@H](Oc1cc(-c2cnn(C3CCNCC3)c2)cnc1N)c1c(Cl)ccc(F)c1Cl [crizotinib]
How it was run: as §1

[4] = compound: C[C@H](C1=CC=C(C=C1)C(=O)NC2=C3C=CNC3=NC=C2)N
How it was run: as §1

[5] = compound: C[C@H](Nc1ncnc2nc[nH]c12)c1cc2cccc(Cl)c2c(=O)n1-c1ccccc1 [duvelisib]
How it was run: as §1

[6] = compound: Cc1cc(Nc2cc(CN3CCOCC3)c3nc(C)c(Cc4ccc(Cl)cc4F)n3n2)n[nH]1 [gandotinib]
How it was run: as §1

[7] = compound: Cc1cc(Nc2cc(N3CCN(C)CC3)nc(Sc3ccc(NC(=O)C4CC4)cc3)n2)n[nH]1 [tozasertib]
How it was run: as §1

[8] = compound: Cc1ccc(-n2nc(C(C)(C)C)cc2NC(=O)Nc2ccc(OCCN3CCOCC3)c3ccccc23)cc1 [doramapimod]
How it was run: as §1

[9] = compound: Cc1ccc(NC(=O)c2ccc(CN3CC[C@H](N(C)C)C3)c(C(F)(F)F)c2)cc1Nc1nccc(-c2cncnc2)n1 [bafetinib]
How it was run: as §1

[10] = compound: Cc1cccc(CC(=O)N2CCc3c2ccc(-c2cn(C)c4ncnc(N)c24)c3F)n1
How it was run: as §1

Measured: log2 fold change

AIMP1 isoform 2 (UniProt Q12904)
inactive: [1] -0.019 | [2] -0.004 | [3] -0.05 | [4] 0.023 | [5] 0.007 | [6] -0.085 | [7] -0.008 | [8] -0.015 | [9] -0.041 | [10] -0.012

ARL1 (UniProt P40616)
UniProt P40616, sequence (P40616 whole entry, looked up): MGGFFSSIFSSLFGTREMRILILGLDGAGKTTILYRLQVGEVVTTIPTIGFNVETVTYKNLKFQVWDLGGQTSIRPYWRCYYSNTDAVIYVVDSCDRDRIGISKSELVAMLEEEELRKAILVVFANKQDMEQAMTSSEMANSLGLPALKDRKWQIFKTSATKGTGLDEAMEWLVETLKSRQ
inactive: [1] 0.001 | [2] 0.051 | [3] -0.028 | [4] -0.056 | [5] 0.001 | [6] 0.159 | [7] 0.004 | [9] -0.027 | [10] 0.096
active: [8] 0.228

AIFM2 (UniProt Q9BRQ8)
inactive: [1] 0.132 | [2] -0.024 | [3] 0.06 | [4] -0.143 | [5] 0.004 | [7] -0.014 | [8] 0.307 | [9] 0.086 | [10] 0.089
active: [6] 0.507

ANKRD27 (UniProt Q96NW4)
UniProt Q96NW4, sequence (Q96NW4 whole entry, looked up): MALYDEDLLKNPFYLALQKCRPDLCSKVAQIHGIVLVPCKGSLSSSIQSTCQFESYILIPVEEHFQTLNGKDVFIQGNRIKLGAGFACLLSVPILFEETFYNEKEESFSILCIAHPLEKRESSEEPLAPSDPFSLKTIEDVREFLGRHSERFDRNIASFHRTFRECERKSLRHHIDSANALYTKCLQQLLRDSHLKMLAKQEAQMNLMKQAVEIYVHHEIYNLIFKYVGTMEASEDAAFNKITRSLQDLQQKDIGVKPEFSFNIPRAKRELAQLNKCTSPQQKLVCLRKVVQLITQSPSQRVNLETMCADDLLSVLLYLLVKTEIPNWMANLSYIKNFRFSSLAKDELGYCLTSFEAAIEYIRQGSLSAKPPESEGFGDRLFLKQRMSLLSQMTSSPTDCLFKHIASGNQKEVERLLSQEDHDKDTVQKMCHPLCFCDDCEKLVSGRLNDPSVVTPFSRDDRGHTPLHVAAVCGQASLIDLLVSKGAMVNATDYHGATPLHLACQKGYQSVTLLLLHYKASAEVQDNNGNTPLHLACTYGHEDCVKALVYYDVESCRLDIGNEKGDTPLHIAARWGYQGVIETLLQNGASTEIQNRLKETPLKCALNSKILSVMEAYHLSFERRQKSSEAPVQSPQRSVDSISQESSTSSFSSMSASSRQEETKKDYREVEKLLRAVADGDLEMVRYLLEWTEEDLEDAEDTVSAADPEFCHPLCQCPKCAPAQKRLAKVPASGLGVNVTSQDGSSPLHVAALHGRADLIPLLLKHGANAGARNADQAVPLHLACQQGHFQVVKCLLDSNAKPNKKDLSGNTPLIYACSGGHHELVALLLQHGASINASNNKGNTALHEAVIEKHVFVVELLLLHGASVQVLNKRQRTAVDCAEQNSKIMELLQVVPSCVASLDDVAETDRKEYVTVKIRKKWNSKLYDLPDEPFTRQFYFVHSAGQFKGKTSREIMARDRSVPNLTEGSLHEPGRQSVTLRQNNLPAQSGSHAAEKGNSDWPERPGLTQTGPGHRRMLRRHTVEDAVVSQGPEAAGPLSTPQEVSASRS
inactive: [1] 0.025 | [2] -0.026 | [3] -0.095 | [4] -0.03 | [5] -0.025 | [6] 0.049 | [7] 0.002 | [8] -0.009 | [9] -0.059 | [10] 0.022

APAF1 (UniProt O14727)
inactive: [1] 0.022 | [2] -0.068 | [3] -0.09 | [4] -0.015 | [5] -0.011 | [6] -0.058 | [7] -0.025 | [8] 0.05 | [9] 0.02 | [10] 0.061

AGO4 (UniProt Q9HCK5)
inactive: [1] 0.013 | [2] -0.076 | [3] -0.01 | [4] -0.113 | [5] 0.014 | [6] 0.048 | [7] -0.001 | [8] -0.014 | [9] -0.004 | [10] 0.002

ACACB (UniProt O00763)
inactive: [1] -0.032 | [2] -0.029 | [3] -0.103 | [4] -0.113 | [5] 0.032 | [6] 0.021 | [7] 0.072 | [8] 0.054 | [9] -0.113 | [10] 0.165

ANXA11 (UniProt P50995)
inactive: [1] -0.005 | [2] -0.008 | [3] 0.001 | [4] -0.044 | [5] -0.022 | [6] 0.008 | [7] 0.026 | [8] 0.012 | [9] -0.03 | [10] 0.039

ANXA1 (UniProt P04083)
UniProt P04083, sequence (P04083 whole entry, looked up): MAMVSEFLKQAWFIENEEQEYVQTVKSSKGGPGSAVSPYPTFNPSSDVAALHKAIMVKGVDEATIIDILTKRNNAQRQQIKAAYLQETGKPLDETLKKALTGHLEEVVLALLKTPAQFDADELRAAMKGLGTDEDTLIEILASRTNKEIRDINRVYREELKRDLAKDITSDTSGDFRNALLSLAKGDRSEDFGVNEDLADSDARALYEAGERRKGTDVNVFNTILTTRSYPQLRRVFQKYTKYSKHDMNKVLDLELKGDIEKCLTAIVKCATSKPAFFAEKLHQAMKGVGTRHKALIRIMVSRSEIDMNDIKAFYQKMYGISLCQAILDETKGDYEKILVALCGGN
inactive: [1] 0.005 | [2] 0.013 | [3] 0.018 | [4] -0.013 | [5] 0.016 | [6] -0.005 | [7] 0.012 | [8] 0.008 | [9] 0.038 | [10] 0.028

AKT2 (UniProt P31751)
inactive: [1] -0.022 | [2] 0.005 | [3] 0.015 | [4] -0.007 | [5] -0.005 | [6] -0.022 | [7] 0.033 | [8] -0.015 | [9] 0.051 | [10] -0.036

AKAP11 (UniProt Q9UKA4)
inactive: [1] 0.021 | [2] -0.08 | [3] 0.025 | [4] -0.02 | [5] 0.015 | [6] -0.176 | [7] 0.061 | [8] -0.036 | [9] -0.084 | [10] -0.005

ABCF2 isoform 2 (UniProt Q9UG63)
UniProt Q9UG63, sequence (Q9UG63 whole entry, looked up): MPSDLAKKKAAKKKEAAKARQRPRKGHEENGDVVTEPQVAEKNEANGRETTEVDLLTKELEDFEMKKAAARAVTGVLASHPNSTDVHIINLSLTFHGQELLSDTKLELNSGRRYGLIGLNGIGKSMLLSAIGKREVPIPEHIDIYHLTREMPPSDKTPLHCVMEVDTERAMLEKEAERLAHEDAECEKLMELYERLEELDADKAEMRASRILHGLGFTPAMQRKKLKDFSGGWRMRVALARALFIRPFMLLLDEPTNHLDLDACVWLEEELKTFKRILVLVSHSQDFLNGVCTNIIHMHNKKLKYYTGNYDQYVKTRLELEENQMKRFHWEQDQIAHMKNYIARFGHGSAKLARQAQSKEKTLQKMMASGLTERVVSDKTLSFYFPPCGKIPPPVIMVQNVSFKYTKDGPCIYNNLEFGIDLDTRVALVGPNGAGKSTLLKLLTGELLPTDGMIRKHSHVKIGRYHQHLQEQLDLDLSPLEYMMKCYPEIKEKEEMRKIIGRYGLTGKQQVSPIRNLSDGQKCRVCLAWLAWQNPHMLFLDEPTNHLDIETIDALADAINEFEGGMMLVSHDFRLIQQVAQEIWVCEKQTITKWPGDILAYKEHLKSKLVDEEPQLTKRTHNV
inactive: [1] -0.038 | [2] -0.005 | [3] -0.011 | [4] -0.001 | [5] 0.021 | [6] -0.097 | [7] 0.057 | [8] -0.002 | [9] -0.025 | [10] -0.024

ANP32A (UniProt P39687)
inactive: [1] 0.068 | [2] -0.001 | [3] 0 | [4] -0.063 | [5] -0.003 | [6] 0.065 | [7] 0.014 | [8] 0.096 | [9] 0.126 | [10] 0

ACACA isoform 4 (UniProt Q13085)
inactive: [1] -0.019 | [2] 0 | [3] -0.081 | [4] -0.001 | [5] 0.032 | [6] -0.068 | [7] 0.033 | [8] 0.045 | [9] -0.056 | [10] 0.061

ABCA3 (UniProt Q99758)
UniProt Q99758, sequence (Q99758 whole entry, looked up): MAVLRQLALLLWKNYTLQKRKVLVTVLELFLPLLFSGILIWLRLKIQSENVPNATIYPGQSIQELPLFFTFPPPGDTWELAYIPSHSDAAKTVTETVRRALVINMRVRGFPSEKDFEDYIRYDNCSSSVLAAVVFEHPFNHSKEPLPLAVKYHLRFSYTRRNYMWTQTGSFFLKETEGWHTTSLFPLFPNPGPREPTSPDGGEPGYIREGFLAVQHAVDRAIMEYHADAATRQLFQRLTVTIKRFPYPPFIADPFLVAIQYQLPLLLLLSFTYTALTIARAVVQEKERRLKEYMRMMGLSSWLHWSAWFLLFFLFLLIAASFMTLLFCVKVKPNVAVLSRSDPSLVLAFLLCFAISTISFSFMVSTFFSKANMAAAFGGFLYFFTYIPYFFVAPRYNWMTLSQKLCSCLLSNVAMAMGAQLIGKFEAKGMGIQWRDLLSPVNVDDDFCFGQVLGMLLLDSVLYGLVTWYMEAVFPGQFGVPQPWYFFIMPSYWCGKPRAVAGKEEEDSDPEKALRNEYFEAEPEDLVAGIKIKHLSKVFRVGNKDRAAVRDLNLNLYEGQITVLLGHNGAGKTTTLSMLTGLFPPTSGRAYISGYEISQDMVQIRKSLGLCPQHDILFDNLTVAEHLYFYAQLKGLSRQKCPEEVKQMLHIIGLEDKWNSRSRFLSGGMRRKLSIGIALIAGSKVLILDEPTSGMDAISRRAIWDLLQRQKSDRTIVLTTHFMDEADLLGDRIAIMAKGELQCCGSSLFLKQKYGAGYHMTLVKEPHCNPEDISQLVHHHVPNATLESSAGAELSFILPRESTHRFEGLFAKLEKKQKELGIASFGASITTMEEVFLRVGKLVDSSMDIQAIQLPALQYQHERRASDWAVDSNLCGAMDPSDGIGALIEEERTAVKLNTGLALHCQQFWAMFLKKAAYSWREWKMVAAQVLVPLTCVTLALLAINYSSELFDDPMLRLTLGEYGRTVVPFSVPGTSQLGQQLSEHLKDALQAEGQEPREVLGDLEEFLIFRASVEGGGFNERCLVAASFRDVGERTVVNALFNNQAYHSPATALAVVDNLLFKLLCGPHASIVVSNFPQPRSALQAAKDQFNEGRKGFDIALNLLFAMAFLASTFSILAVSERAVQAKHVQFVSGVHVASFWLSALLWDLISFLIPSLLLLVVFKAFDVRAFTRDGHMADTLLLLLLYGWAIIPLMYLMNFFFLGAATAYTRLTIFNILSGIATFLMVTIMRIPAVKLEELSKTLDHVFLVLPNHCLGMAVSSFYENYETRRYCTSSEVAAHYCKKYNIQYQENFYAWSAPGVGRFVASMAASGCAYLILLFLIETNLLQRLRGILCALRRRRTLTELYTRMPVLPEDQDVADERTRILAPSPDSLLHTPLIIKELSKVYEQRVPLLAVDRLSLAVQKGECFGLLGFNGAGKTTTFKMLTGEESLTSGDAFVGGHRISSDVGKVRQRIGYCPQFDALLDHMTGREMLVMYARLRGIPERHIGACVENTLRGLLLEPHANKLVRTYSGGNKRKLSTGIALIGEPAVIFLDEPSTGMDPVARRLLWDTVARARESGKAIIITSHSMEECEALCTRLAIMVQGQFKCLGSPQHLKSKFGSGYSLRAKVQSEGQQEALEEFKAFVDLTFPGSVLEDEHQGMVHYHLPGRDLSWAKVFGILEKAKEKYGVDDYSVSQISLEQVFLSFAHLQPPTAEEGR
inactive: [1] 0.025 | [2] -0.028 | [4] -0.156 | [5] 0.061 | [6] 0.113 | [7] -0.16 | [8] 0.203 | [9] -0.006 | [10] -0.075
active: [3] -0.469

AP4B1 (UniProt Q9Y6B7)
inactive: [1] 0.064 | [2] -0.142 | [3] 0.025 | [4] -0.106 | [5] -0.058 | [6] -0.023 | [7] -0.011 | [8] 0.019 | [9] -0.079 | [10] 0.135

ARMC6 (UniProt Q6NXE6)
inactive: [1] 0 | [2] -0.015 | [3] -0.022 | [4] 0.012 | [5] -0.027 | [6] -0.067 | [7] 0.024 | [8] 0 | [9] -0.016 | [10] -0.009

AMMECR1 (UniProt Q9Y4X0)
inactive: [1] 0.005 | [2] -0.013 | [3] -0.011 | [4] -0.027 | [5] 0.022 | [6] -0.019 | [7] 0.039 | [8] -0.009 | [9] -0.04 | [10] 0.037

AKR1C2 (UniProt P52895)
inactive: [1] -0.012 | [2] -0.022 | [3] -0.059 | [4] -0.201 | [5] 0.049 | [7] 0.014 | [8] -0.011 | [9] 0.108 | [10] 0.18
active: [6] 0.276

ARFGAP1 (UniProt Q8N6T3)
inactive: [1] 0.002 | [2] 0.175 | [3] 0.031 | [4] -0.077 | [5] -0.054 | [7] -0.011 | [8] 0.202 | [9] -0.157 | [10] 0.202
active: [6] 1.08

ARHGAP25 isoform 4 (UniProt P42331)
inactive: [1] 0.011 | [2] -0.024 | [3] -0.053 | [4] -0.011 | [5] 0.008 | [6] -0.024 | [7] -0.006 | [8] -0.005 | [9] -0.075 | [10] 0.081

ALG8 (UniProt Q9BVK2)
inactive: [1] -0.043 | [2] -0.043 | [3] 0.017 | [4] -0.211 | [5] -0.013 | [6] 0 | [7] 0.116 | [8] -0.06 | [9] -0.08 | [10] 0.087

ABI1 isoform 9 (UniProt Q8IZP0)
active: [4] -0.26
inactive: [1] 0.011 | [2] -0.048 | [3] -0.006 | [5] 0.01 | [6] 0.13 | [7] 0.008 | [8] -0.015 | [9] 0.08 | [10] 0.163

ADRM1 (UniProt Q16186)
inactive: [1] -0.009 | [2] -0.012 | [3] -0.05 | [4] 0.019 | [5] 0.03 | [6] -0.014 | [7] -0.019 | [8] 0.042 | [9] 0.006 | [10] 0.02

ANXA2 isoform 2 (UniProt P07355)
inactive: [1] 0.009 | [2] -0.005 | [3] 0.029 | [4] 0.017 | [5] -0.028 | [6] 0.008 | [7] -0.001 | [8] -0.024 | [9] 0.065 | [10] -0.041

ARGLU1 (UniProt Q9NWB6)
UniProt Q9NWB6, sequence (Q9NWB6 whole entry, looked up): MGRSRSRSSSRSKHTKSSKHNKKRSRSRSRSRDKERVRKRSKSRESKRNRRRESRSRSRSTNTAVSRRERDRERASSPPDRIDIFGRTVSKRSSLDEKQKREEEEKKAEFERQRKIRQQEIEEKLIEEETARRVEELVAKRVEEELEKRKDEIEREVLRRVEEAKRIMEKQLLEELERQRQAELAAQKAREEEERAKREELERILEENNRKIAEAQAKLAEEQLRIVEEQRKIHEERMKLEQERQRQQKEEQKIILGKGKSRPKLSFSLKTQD
inactive: [1] 0.038 | [2] 0.013 | [3] 0.043 | [4] -0.062 | [5] -0.023 | [6] -0.119 | [7] 0.045 | [8] 0.019 | [9] -0.014 | [10] 0.013

AARS2 (UniProt Q5JTZ9)
inactive: [1] 0.007 | [2] 0.01 | [3] -0.046 | [4] 0.072 | [5] 0.012 | [6] -0.121 | [7] 0.039 | [8] 0.034 | [9] -0.041 | [10] 0.019

ABHD17A isoform 2 (UniProt Q96GS6)
inactive: [1] -0.034 | [2] -0.044 | [3] 0.017 | [4] -0.074 | [5] 0.01 | [6] 0.139 | [7] 0.019 | [8] 0.044 | [9] 0.019 | [10] 0.065

AP1G2 (UniProt O75843)
UniProt O75843, sequence (O75843 whole entry, looked up): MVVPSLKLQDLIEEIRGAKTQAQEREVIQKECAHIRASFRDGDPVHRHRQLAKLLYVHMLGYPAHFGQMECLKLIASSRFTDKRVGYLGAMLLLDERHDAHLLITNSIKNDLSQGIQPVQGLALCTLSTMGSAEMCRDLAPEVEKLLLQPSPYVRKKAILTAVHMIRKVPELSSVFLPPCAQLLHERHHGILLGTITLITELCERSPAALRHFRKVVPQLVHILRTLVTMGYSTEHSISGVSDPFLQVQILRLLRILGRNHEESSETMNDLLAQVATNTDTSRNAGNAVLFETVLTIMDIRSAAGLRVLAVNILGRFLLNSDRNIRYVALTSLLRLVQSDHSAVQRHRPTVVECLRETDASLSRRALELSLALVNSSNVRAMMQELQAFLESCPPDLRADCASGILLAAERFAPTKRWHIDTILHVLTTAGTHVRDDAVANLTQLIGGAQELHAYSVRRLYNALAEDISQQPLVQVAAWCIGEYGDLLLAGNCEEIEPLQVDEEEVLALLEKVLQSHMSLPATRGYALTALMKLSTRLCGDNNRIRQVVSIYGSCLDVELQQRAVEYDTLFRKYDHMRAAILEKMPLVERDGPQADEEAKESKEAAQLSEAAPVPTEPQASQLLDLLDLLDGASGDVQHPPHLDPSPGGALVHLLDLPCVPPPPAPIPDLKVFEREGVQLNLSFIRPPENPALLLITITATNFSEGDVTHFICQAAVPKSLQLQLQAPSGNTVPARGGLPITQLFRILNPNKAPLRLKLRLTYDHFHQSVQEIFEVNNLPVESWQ
inactive: [1] 0.068 | [2] -0.008 | [3] -0.095 | [4] -0.049 | [5] -0.02 | [6] 0 | [7] -0.02 | [8] -0.004 | [9] 0.026 | [10] 0.039

ALDH18A1 (UniProt P54886)
inactive: [1] -0.052 | [2] -0.063 | [3] -0.034 | [4] 0.001 | [5] -0.017 | [6] -0.064 | [7] 0.002 | [8] 0.047 | [9] -0.006 | [10] 0.018
